Sampled rows, rich in hits. Any-hit rate of the full collection: about 3.1%.
mTORC1 inh: mTORC1 pathway inhibition measured by phospho-rpS6. hit rate 0.78% among 44,000. AID 493208. Potency, µM (doses to about 38.3 µM), for the others: top-dose activity change, negative = inhibition, hits mostly inhibitors. Tsc2-/- p53-/- MEF, phospho-rpS6 immunofluorescence/PI, 24 h;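 also: potency is read from the fitted curve at half-maximal effect; plate controls were DMSO for no effect and rapamycin for full effect; nearly all actives have a fitted effect of over 50% in size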
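Compounds act on Tsc2-/-, p53-/- fibroblasts carrying an empty vector for 24 h before fixation and dual staining for phospho-S6 and DNA (propidium iodide). Values are percentages of cells above a rapamycin-defined pS6/PI threshold.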
p53null 32C kill: p53 null cell cytotoxicity, permissive temperature; Potency, µM (highest dose often 46.1 µM), inactives show top-dose activity change, negative = cytotoxicity, most hits filed as cytotoxic; hit rate 0.62% among 55,000; H1299-neo p53 null cells, ATP luminescence, 24 h, 32C;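 also: potency is read from the fitted curve at half-maximal effect; 0% = DMSO only and -100% = full killing by 100 µM tamoxifen; nearly all actives have a fitted effect of over 55% in size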
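Luminescent ATP readout gave cell viability of p53-null H1299-neo cells after a 24 h compound exposure at the permissive 32C. Titrations ran up to 46 uM, and AC50s were fitted with the standard Hill equation.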
p53null 39C tox: p53 null cell cytotoxicity, nonpermissive temperature | hit rate 0.97% among 55,000 | Potency, µM (titrated, usually from 46.1 µM), without a hit: top-dose activity, negative = cell killing, actives largely listed as cytotoxic | AID 904 | H1299 p53-null (neo) cells, 39C, ATPlite viability, 24 h;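 also: potency is read from the fitted curve at half-maximal effect; 0% = DMSO only and -100% = full killing by 100 µM tamoxifen; nearly all actives have a fitted effect of over 50% in size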
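ATP-luminescence viability readout (ATPlite, 20 min RT) after 24 hr compound treatment at 39C of H1299-neo or H1299-p53A138V cells; titration up to 46 uM; normalized to DMSO and 100 uM tamoxifen; Hill-fit AC50.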
S16 viability: toxic to S16 Pmp22-F2sN Schwann cells | S16 Pmp22-F2sN Schwann cells viability, CellTiter-Glo, 24 h | Potency, µM (doses to about 57.5 µM), for inactives: top-dose activity change, negative = cytotoxicity, most hits filed as cytotoxic | hit rate 0.48% among 43,000; also: potency is read from the fitted curve at half-maximal effect; % is scaled to controls: 0 for no effect and ±100 for the full control effect; nearly all actives have a fitted effect of over 65% in size
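Viability was measured by CellTiter-Glo luminescence (15 min, room temperature). This followed 24 h at 37 °C of compound exposure (23 nL pin transfer) in S16 Pmp22-F2sN Schwann cells, 500-1,000 per well.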
SKOV3 invasion: blocks SKOV3ip1 adhesion and invasion in omental model | SKOV3ip1-GFP adhesion/invasion on 3D omental model, fluorescence | Potency, µM (highest dose often 45.8 µM), inactives show at the highest dose activity change, negative = inhibition, hits mostly inhibitors | hit rate 0.1% among 46,000 | AID 1963576;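 also: potency is read from the fitted curve at half-maximal effect; plate controls were DMSO wells for no effect and tomatine positive control wells for full effect; nearly all actives have a fitted effect of over 65% in size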
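A 3D layer of primary human omental fibroblasts, mesothelial cells, fibronectin and collagen I, grown 48 hr, received SKOV3ip1-GFP cells in serum-free medium plus compounds at 0.36-46 umol/L. After 2 hr RT and 16 hr 37 C, fixed adherent GFP cells were counted; normalized to DMSO and tomatine.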
PMP22 txn prim: modulators of PMP22 gene transcription in S16 Schwann cells; Potency, µM (series often up to 57.5 µM), for inactives: top-dose activity change, negative = inhibition, most hits filed as inhibitors; hit rate 2% among 43,000; AID 1508649; S16 Pmp22-F2sN Schwann cells, FLuc/NLuc coincidence luminescence, 24 h; active = clear falling dose curves in both reporters; inconclusive = both reporters move, but less clearly or upward; inactive = either reporter flat; the % is the NLuc reporter signal; also: potency is read from the fitted curve at half-maximal effect; % is scaled to controls: 0 for no effect and ±100 for the full control effect
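Schwann cells carrying the coincidence reporter were exposed to library compounds for 24 h at 37C, then lysed and read for FLuc and, after quenching, NLuc luminescence on a CCD imager.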
NLuc sat counter: NanoLuc enzyme inhibition artifact for PMP22 screen; shares compounds with PMP22 txn prim; Secreted NLuc enzyme (filtered S16 cell medium), Nano-Glo luminescence; Potency, µM (titrated, usually from 57.5 µM), without a hit: at the highest dose activity change, negative = inhibition, most hits filed as inhibitors; hit rate 4% among 690; AID 1508638; also: potency is read from the fitted curve at half-maximal effect; % is scaled to controls: 0 for no effect and ±100 for the full control effect
NLuc Km ctr: NanoLuc inhibition at Km substrate, PMP22 artifact check; AID 1508639; shares compounds with PMP22 txn prim; hit rate 5% among 690; Potency, µM (series often up to 57.5 µM), without a hit: top-dose activity change, negative = inhibition, hits mostly inhibitors; secreted NLuc enzyme, coelenterazine luminescence, Km conditions; also: potency is read from the fitted curve at half-maximal effect; % is scaled to controls: 0 for no effect and ±100 for the full control effect
FLuc ctr PMP22: inhibits firefly luciferase, PMP22 counter-screen | 690 tested, under 10 active | purified P. pyralis FLuc, luminescence, 10 min | Potency, µM (highest dose often 57.5 µM), without a hit: at the highest dose activity, negative = inhibition, actives largely listed as inhibitors | shares compounds with PMP22 txn prim; also: % of control where 0% means no effect
Target sequence (P08659 whole entry, looked up): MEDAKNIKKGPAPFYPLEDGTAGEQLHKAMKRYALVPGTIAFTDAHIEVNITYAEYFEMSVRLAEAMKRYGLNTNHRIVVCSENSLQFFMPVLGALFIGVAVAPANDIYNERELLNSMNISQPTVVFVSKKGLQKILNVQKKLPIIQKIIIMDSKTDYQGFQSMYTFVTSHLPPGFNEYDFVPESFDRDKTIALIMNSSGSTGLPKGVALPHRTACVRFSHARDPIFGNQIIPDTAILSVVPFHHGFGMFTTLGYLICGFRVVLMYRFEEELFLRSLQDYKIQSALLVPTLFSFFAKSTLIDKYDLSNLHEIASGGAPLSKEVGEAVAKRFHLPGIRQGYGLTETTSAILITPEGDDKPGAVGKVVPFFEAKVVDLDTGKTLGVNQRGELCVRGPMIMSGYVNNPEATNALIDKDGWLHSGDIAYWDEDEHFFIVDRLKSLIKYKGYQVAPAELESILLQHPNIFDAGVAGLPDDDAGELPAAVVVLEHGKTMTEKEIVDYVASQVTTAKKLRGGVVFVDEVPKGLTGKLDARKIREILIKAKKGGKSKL
S16 F2sN tox cnf: confirmation of cytotoxicity in S16 Pmp22-F2sN Schwann cells (luciferase reporters placed in the Pmp22 gene); AID 1508641; S16 Schwann cells viability, CellTiter-Glo ATP luminescence, 24 h; Potency, µM (series often up to 57.5 µM), inactives show top-dose activity change, negative = viability loss, usual class: cytotoxic; shares compounds with PMP22 txn prim; hit rate 7% among 690; also: potency is read from the fitted curve at half-maximal effect; % is scaled to controls: 0 for no effect and ±100 for the full control effect
PMP22 txn cnf: confirmation of modulators of PMP22 gene transcription in S16 cells; Potency, µM (highest dose often 57.5 µM), inactives show at the top dose activity change, negative = inhibition, most hits filed as inhibitors; hit rate 22% among 690; shares compounds with PMP22 txn prim; S16 Schwann cells Pmp22-F2sN, dual luciferase, 24 h; active = clear falling dose curves in both reporters; inconclusive = both reporters move, but less clearly or upward; inactive = either reporter flat; the % is the FLuc reporter signal; also: potency is read from the fitted curve at half-maximal effect
PMP22 HiBiT cnf: confirmation of modulators of rat PMP22 protein expression. shares compounds with PMP22 txn prim. S16 Schwann cells Pmp22-HiBiT, luminescence, 48 h. Potency, µM (highest dose often 27.9 µM), for inactives: at the highest dose activity change, negative = inhibition, hits mostly inhibitors. 95 tested, under 10 active
Target sequence (P25094 whole entry, looked up): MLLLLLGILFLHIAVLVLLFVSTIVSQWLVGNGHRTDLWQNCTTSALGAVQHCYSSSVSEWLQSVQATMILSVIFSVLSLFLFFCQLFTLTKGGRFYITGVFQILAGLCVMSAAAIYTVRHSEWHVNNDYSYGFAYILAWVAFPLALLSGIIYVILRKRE
The depositor's hits bear a star; i = inactive; ? = inconclusive; · = no result given; [ ] = dose if it differs, or a comment. Unless noted, calls follow the shape of the dose curve; as a rule, active = well fitted curve in the direction sought with a large enough effect; inconclusive = small, poorly fitted or top-dose-only effect, or another doubt; inactive = no such curve, though single readings can be large; an effect the other way counts as inactive or inconclusive.

SMILES	mTORC1 inh	p53null 32C kill	p53null 39C tox	S16 viability	SKOV3 invasion	PMP22 txn prim	NLuc sat counter	NLuc Km ctr	FLuc ctr PMP22	S16 F2sN tox cnf	PMP22 txn cnf	others
CCOc1ccccc1NC(=O)c1cnn2c(C(F)F)cc(-c3ccccc3)nc12	-18%	20%	-7%	25%	4%	11µM*	-6%	2%	2%	17%	?
O=C(Nc1ccc(Br)c2cccnc12)c1cccc2ccccc12	-5%	-3%	-13%	14%	i	16µM*	-10%	1%	2%	13%	?
Cc1cccc(C2CC(=O)Nc3cc4c(cc32)OCO4)c1 (stereo unspecified)	-12%	27%	-10%	-4%	i	?	·	·	·	·	·
COc1cccc(-c2cc(C(=O)Nc3cc(OC)c(OC)c(OC)c3)on2)c1	-1%	2%	-8%	?	?	3.9µM*	?	11µM*	-13%	-6%	18µM*
O=C(CSc1c2c(nc3ccc(Cl)cc13)CCCC2)NCc1ccccc1Cl	-2%	15%	?	22µM*	i	11µM*	?	?	-1%	27%	?
CCOC(=O)c1ccccc1NC(=O)c1nn(C)c2c1COc1ccccc1-2	-17%	26%	43%	9%	-6%	17µM*	-7%	2%	-14%	-8%	18µM*
CCN(CC)c1ccc(NC(=O)C2COc3ccc(OC)cc3C2)c(C)c1 (stereo unspecified)	-14%	-16%	?	?	-8%	12µM*	-8%	-2%	-3%	?	15µM*	PMP22 HiBiT cnf=?
CNc1oc(-c2ccc(COc3ccc(C)cc3)o2)nc1C#N	-1%	6%	?	-4%	7%	-50%	·	·	·	·	·
COc1ccnc2[nH]cc(C(=O)C(=O)N3CCN(C(=O)c4ccccc4)C[C@@H]3C)c12	·	·	·	·	-8%	·	·	·	·	·	·
CCCCNC(=O)C1CCN(Cc2nc(-c3ccc(OC)c(OC)c3)oc2C)CC1	-24%	1%	-22%	19%	1%	-5%	·	·	·	·	·
Cn1nnnc1SCCNCc1ccccc1OCc1ccc(Cl)cc1Cl	-5%	?	?	?	-6%	?	·	·	·	·	·
CC(=O)c1ccc(NS(=O)(=O)c2ccc(-c3cnc(C4CC4)o3)cc2)cc1	-1%	?	0%	6%	i	-3%	·	·	·	·	·
CC(=O)N[C@H]1[C@@H]([C@H](O)[C@H](O)CO)OC(C(=O)O)=C[C@@H]1N=C(N)N	·	·	·	·	-8%	·	·	·	·	·	·
CC(=O)c1c(C)oc2ccc(N(C(=O)Oc3ccccc3)S(=O)(=O)c3ccc(C(C)(C)C)cc3)cc12	-15%	25%	25%	2%	15%	13µM*	-14%	-6%	-2%	-5%	?
Cc1ccc(/C=C/c2onc(C)c2S(=O)(=O)N2CCC(C(=O)NCC(C)c3ccccc3)CC2)cc1 (stereo unspecified)	2%	-2%	8%	27%	i	13µM*	-3%	-1%	7%	2%	?
C[C@]12C=CC(=O)C=C1CC[C@@H]1[C@@H]2[C@@H](O)C[C@@]2(C)[C@@H]1CC[C@]2(O)C(=O)CO	·	·	·	·	9%	·	·	·	·	·	·
CC1CCCN(S(=O)(=O)c2ccc(N3CCCCS3(=O)=O)cc2)C1 (stereo unspecified)	0%	-3%	-10%	-4%	8%	?	-4%	1%	-2%	8%	17%
Cc1ccccc1CC1C(=O)Nc2ccc(Br)cc21 (stereo unspecified)	-14%	-7%	-12%	?	i	-56%	·	·	·	·	·
COc1ccc(S(=O)Cc2ccc(C(=O)N3CCN(c4cccc(C)c4C)CC3)o2)cc1 (stereo unspecified)	-28%	-3%	-2%	?	-5%	?	·	·	·	·	·
Fc1ccc(F)c(Nc2c3c(nc4ccc(Cl)cc24)CCC3)c1	2%	18%	17%	-10%	i	19µM*	?	?	3%	-2%	-31%
CC(C)c1cnn2c(NCc3ccccc3)cc(N[C@@H](CO)[C@H](O)CO)nc12	·	·	·	·	20%	·	·	·	·	·	·
O=C(Cn1c(=O)n(-c2ccc(Cl)cc2)c(=O)c2c3c(sc21)CCC3)c1ccc(F)cc1	-8%	2%	-19%	-3%	1%	-14%	·	·	·	·	·
COc1ccc(C2=N[C@H](c3ccc(Cl)cc3)[C@H](c3ccc(Cl)cc3)N2C(=O)N2CCNC(=O)C2)c(OC(C)C)c1	·	·	·	·	25%	·	·	·	·	·	·
CCN1CCN(CCCNC(=O)c2cc3c(s2)-c2c(C)cccc2OC3)CC1	?	-7%	?	25µM*	-5%	?	·	·	·	·	·
CC(C)CCNC(=O)CSc1c2c(nc3ccc(Cl)cc13)CCCC2	?	16%	64%	?	-3%	14µM*	?	-13%	4%	-2%	?
COc1ccc(-n2c(C)nnc2SCc2nc(-c3ccc(OC)c(OC)c3)no2)cc1	0%	-8%	-7%	-22%	i	?	?	?	-5%	-20%	-41%

Source: PubChem BioAssay (National Center for Advancing Translational Sciences (NCATS))
